Shown are actives, neighbours in structure and some others; about 19% of the full set was active somewhere.
TDP1 cell CPT: qHTS for Inhibitors of human tyrosyl-DNA phosphodiesterase 1 (TDP1): qHTS in cells in presence of CPT; AID 686979, 2013; Potency, µM (doses to about 46.2 µM), most hits filed as inhibitors; chicken DT40 Tdp1-/-;hTDP1 cells + 20 nM CPT, ATP luminescence, 48 h; 420,000 tested, 12% active; further: nearly all actives have a fitted effect of over 55% in size
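Chicken DT40 Tdp1-/- cells stably complemented with human TDP1 were seeded at 400 cells/well in medium containing 20 nM camptothecin, exposed to pin-transferred compounds, and grown at 37 °C for at least 48 hr. Viability was read as ATP luminescence.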
HT1080NT lethal: qHTS for induction of synthetic lethality in tumor cells producing 2HG: qHTS for the HT-1080-NT fibrosarcoma cell line | HT-1080-NT fibrosarcoma viability, CellTiter-Glo ATP luminescence, 48 h | Potency, µM (titrated, usually from 46.1 µM), actives largely listed as cytotoxic | 360,000 tested, 1.6% active;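 further: NT is the 2HG producing partner of a matched IDH1 knockdown line; nearly all actives have a fitted effect of over 55% in size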
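A 48-hour cytotoxicity screen used HT-1080-NT cells plated 2 hours before compound delivery. ATP-based CellTiter-Glo luminescence measured viability, normalized to DMSO and no-cell controls.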
DT40 TDP1 no CPT: qHTS for Inhibitors of human tyrosyl-DNA phosphodiesterase 1 (TDP1): qHTS in cells in absence of CPT; 420,000 tested, 15% active; Potency, µM (series often up to 46.2 µM), most hits filed as inhibitors; AID 686978, 2013; DT40 Tdp1-/- hTDP1 cells, no CPT, ATP luminescence, 48 h; further: nearly all actives have a fitted effect of over 55% in size
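Cells were dispensed at 400 per well, compounds added by pin tool, plates incubated ≥48 hr at 37 °C, then CellTiter-Glo added for 30 min at room temperature before luminescence reading. Line: DT40 Tdp1-/- complemented with hTDP1; camptothecin omitted.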
IL1B secr inh: qHTS for Inhibitors of Inflammasome Signaling: IL-1-beta AlphaLISA Primary Screen. THP-1 LPS/ATP IL-1B secretion, AlphaLISA, 16 h; active compounds read low. activity change, % at 57.5 µM. 360,000 tested, 4.7% active; in the data active means activity change below about -50%; inconclusive means mostly about -30% to -49%
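THP-1 cells pretreated 1 hr with compounds (up to 57.5 uM final), then stimulated with LPS (250 ng/mL final) plus ATP (1.25 mM final); secreted IL-1B measured by AlphaLISA after 16 hr, decreased signal indicating inhibition.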
uPA generation: qHTS for Inhibitors of Cell Surface uPA Generation. 330,000 tested, 0.31% active. Potency, µM (doses to about 38.3 µM), usual class: inhibitors. AID 540303, 2011. cell surface uPA generation assay, qHTS; active means well fitted inhibition curve with a large enough effect; inconclusive means small, poorly fitted or top-dose-only effect; inactive means no such curve, though single readings can be large or run the other way; tested in mouse RAW 264.7 cells; further: nearly all actives have a fitted effect of over 55% in size
HT1080 IDH1KD tx: qHTS for induction of synthetic lethality in tumor cells producing 2HG: qHTS for the HT-1080-IDH1KD cell line | HT-1080 IDH1 knockdown viability, ATP luminescence, 48 h | 360,000 tested, 2% active | Potency, µM (titrated, usually from 46.1 µM), usual class: cytotoxic
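Assay cells: HT-1080 with IDH1 knockdown, 750 per well, RPMI/5% FBS. Exposure: 48 h at 37 °C following 2 h pre-incubation. Read: CellTiter-Glo luminescence; fitted concentration-response, curve class assigned.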
Large screens that a line does not name were inactive. Unless noted, the call rests on the fitted dose curve; in most records, active means well fitted curve in the direction sought with a large enough effect; inconclusive means small, poorly fitted or top-dose-only effect, or another doubt; inactive means no such curve, though single readings can be large; an effect the other way counts as inactive or inconclusive.

CCN(CC(=O)Nc1ccc(OC)cc1)C(=O)c1ccc2c(=O)n3c(nc2c1)CCC3	none
CN(C)c1ccc(CN(C(=O)COc2ccccc2)C2CCS(=O)(=O)C2)cc1 (configuration not stated)	none
Cc1ccc(-c2nc(NC(=O)CSc3nnc4scc(-c5ccccc5)n34)ns2)cc1	TDP1 cell CPT 18µM, DT40 TDP1 no CPT 21µM
Cc1ccc(CNc2c(C)c(C)nc3nncn23)cc1	TDP1 cell CPT 4.11µM, DT40 TDP1 no CPT 1.16µM (no result: HT1080NT lethal, IL1B secr inh, uPA generation, HT1080 IDH1KD tx)
COc1ccc(C(=O)C2CCCN(C(=O)c3noc4c3CCCC4)C2)c(C)c1 (configuration not stated)	TDP1 cell CPT inconclusive, DT40 TDP1 no CPT 21µM
Nc1nccnc1C(=O)OCC(=O)NCCc1ccc(S(N)(=O)=O)cc1	none
Cc1ccc(N(Cc2cc3ccc(C)cc3[nH]c2=O)C(=O)c2ccco2)c(C)c1	TDP1 cell CPT inconclusive, DT40 TDP1 no CPT 23µM, IL1B secr inh inconclusive
Cc1ccc(S(=O)(=O)N/N=C\c2ccccc2OCc2ccccc2)cc1	TDP1 cell CPT inconclusive, HT1080NT lethal inconclusive, DT40 TDP1 no CPT 18µM, uPA generation inconclusive, HT1080 IDH1KD tx inconclusive
CC(=O)Nc1cc[n+](CC(=O)c2cccc([N+](=O)[O-])c2)cc1	none
C[S+](C)CCC(N)C(=O)O (configuration not stated)	none (no result: HT1080NT lethal, IL1B secr inh, uPA generation, HT1080 IDH1KD tx)
Cc1ccc(-n2[nH]c(C)c(C=Nc3ccc4[nH]c(=O)[nH]c4c3)c2=O)cc1C	TDP1 cell CPT inconclusive, HT1080NT lethal 23.1µM, DT40 TDP1 no CPT 20.6µM, HT1080 IDH1KD tx 23.1µM
c1cnc2c(-c3ccc4nccn4c3)cccc2c1	none (no result: uPA generation)
C#CCOCCOCCOCCNc1nc(N2CCN(C(=O)Cn3cc(CC(C)O)nn3)CC2)nc(N2CCN(C(=O)[C@H](C)n3cc(CCCN=C(N)N)nn3)CC2)n1 (some centres not stated)	none
COc1ccc(CNc2ncnc3nc[nH]c23)cc1OC	TDP1 cell CPT inconclusive (no result: HT1080NT lethal, IL1B secr inh, uPA generation, HT1080 IDH1KD tx)
C=CCN(c1cccc(C(F)(F)F)c1)S(=O)(=O)c1cccc(C(=O)OCC(=O)Nc2ccccc2)c1	none
Cc1ccc(NC(=O)CCc2c(C)nc3c(-c4ccc(F)cc4)c(C)nn3c2C)cc1F	DT40 TDP1 no CPT inconclusive (no result: HT1080NT lethal, IL1B secr inh, uPA generation, HT1080 IDH1KD tx)
CC1CN(CCc2ccccc2)c2nc3c(c(=O)n(CC(N)=O)c(=O)n3C)n2C1 (configuration not stated)	TDP1 cell CPT inconclusive
CCn1ccnc1CN(C)Cc1cn(C)nc1-c1ccccc1F	none
COc1ccc(C(C)=O)cc1CN1C(=O)C(C)ON=C1c1ccccn1 (configuration not stated)	none (no result: uPA generation)
CCOCCCNCc1ccc(OCc2ccccc2C)c(OC)c1	TDP1 cell CPT inconclusive, DT40 TDP1 no CPT inconclusive, uPA generation inconclusive
CC1CCCN(CC(=O)Nc2ccc(S(=O)(=O)N3CCCC3)cc2)C1 (configuration not stated)	DT40 TDP1 no CPT 13µM
CC(=O)n1cc(/C=N/NC(=O)c2ccc(Cl)cc2)c2ccccc21	none
CC1CC(C)(C)NC(=S)O1 (configuration not stated)	HT1080 IDH1KD tx inconclusive
CC(=NNC1=NCCN1)c1cnn(C2=NCCN2)c1C	none (no result: uPA generation)
Cc1ccccc1-c1ccc2c(c1)O[C@@H](CN(C)C(=O)Nc1ccc(C(F)(F)F)cc1)[C@H](C)CN([C@@H](C)CO)S2(=O)=O	TDP1 cell CPT 21µM, HT1080NT lethal 16µM, DT40 TDP1 no CPT 13µM, IL1B secr inh inconclusive, HT1080 IDH1KD tx 16µM (no result: uPA generation)
CNC(=O)c1c(NC(=O)c2ccc(S(=O)(=O)N3CCCc4ccccc43)cc2)sc2c1CCN(C)C2	TDP1 cell CPT 23.1µM, DT40 TDP1 no CPT 13µM
